A number with no mark means an inactive call. Results filed as inconclusive are left out. Active and inactive are the calls of the source. Calls follow the shape of the dose curve; as a rule, active = well fitted curve in the direction sought with a large enough effect; inconclusive = small, poorly fitted or top-dose-only effect, or another doubt; inactive = no such curve, though single readings can be large; an effect the other way counts as inactive or inconclusive.

The target in experiment [1] is Phospholipid hydroperoxide glutathione peroxidase GPX4 (Homo sapiens) (UniProt P36969). The experiment is described as follows: Primary qHTS Assay for Inhibitors of Recombinant Selenoprotein Glutathione Peroxidase 4 (GPX4) (AID 1845192). Also: nearly all actives have a fitted effect of over 65% in size. As to activity change, negative = inhibition: % is scaled to controls: 0 for no effect and ±100 for the full control effect. In outline:
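GR-coupled readout: 100 nM GR, 1 mM GSH, 0.5 mM NADPH; NADPH fluorescence (ex 340/em 450 nm) read at t=0 and after 15 min RT. GPX4 200 nM, preincubated 30 min with compound; substrate 0.5 mM CHP.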
A general note: qHTS replaces the single test concentration by a dilution series.

In experiment [2] the target is Luciferin 4-monooxygenase (Photinus pyralis) (UniProt P08659). The experiment is described as follows: Primary firefly luciferase (FLuc) qHTS assay for identification of artifact compounds. (AID 1845220). Also: nearly all actives have a fitted effect of over 60% in size.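 As to activity change, negative = inhibition: plate controls were DMSO vehicle for no effect and no enzyme for full effect.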 Summed up:
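Reaction readout was CCD-imaged luminescence, taken 5 min after adding 10 nM purified firefly enzyme to compound-treated wells holding 10 uM luciferin and ATP in pH 7.6 buffer.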

The nature of experiment [3]: Primary fluorescence-based thiol-reactive (MSTI) qHTS assay for identification of artifact compounds. (AID 1845221).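 Also: thiol-reactive compounds lower the probe fluorescence signal; nearly all actives have a fitted effect of over 65% in size.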 In outline: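 MSTI probe at 4 uM final in 2% DMSO/PBS pH 7.4; compounds, 1 h at room temperature in dark. Fluorescence Ex/Em 525/598 nm, normalised to Acetyl-MSTI and MSTI, fitted to 4-parameter Hill.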
Experiment [4] deals with Nanoluciferase (engineered Oplophorus gracilirostris luciferase). The experiment is described as follows: Primary Nanoluciferase (NLuc) qHTS assay for identification of artifact compounds. (AID 1845222).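 Also: NLuc secreted into diluted conditioned medium of S16 cells; 0% = DMSO and -100% = no enzyme.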 In outline: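 Concentration-response data were obtained by luminescence after 5 min with Nano-Glo substrate at 1:100. The enzyme was diluted S16 NLuc-expressing cell medium, preincubated with compound for 15 min at RT. Curves were fitted with a 4-parameter Hill model.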

Experiment [5] can be described thus: Primary redox qHTS assay for identification of artifact compounds. (AID 1845223).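 Also: 0% = DMSO and 100% = reference compound.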 In outline: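 Amplex Red (25 uM) and HRP (250 mU/mL) in HBSS, with compounds for 15 min, then 250 uM DTT for 30 min, room temperature, dark. Fluorescence 525/598 nm read; normalized to DMSO and 10 uM DA3003; Hill fit.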
Experiment [6] can be described thus: Quantitative High-Throughput drug screen in 47 multiple myeloma cell lines against the NCATS MIPE library collection: Delta47_JCRB cell viability assay (AID 1918925; also: nearly all actives have a fitted effect of over 45% in size; also: potency is read from the fitted curve at half-maximal effect). Summed up:
(§1)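 Inhibition of cell viability is measured here. Each line was plated at 500 cells per well, treated with MIPE 4.0 drugs, kept 48 hours at 37C, then assayed for ATP content by CellTiter-Glo luminescence.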

Experiment [7] can be described thus: Quantitative High-Throughput drug screen in 47 multiple myeloma cell lines against the NCATS MIPE library collection: EJM_DSMZ cell viability assay (AID 1918926; also: nearly all actives have a fitted effect of over 30% in size; also: potency is read from the fitted curve at half-maximal effect). In outline: as §1
Experiment [8] in a line: Quantitative High-Throughput drug screen in 47 multiple myeloma cell lines against the NCATS MIPE library collection: AMO1_DSMZ cell viability assay (AID 1918927; also: nearly all actives have a fitted effect of over 30% in size; also: potency is read from the fitted curve at half-maximal effect). In outline: as §1
Experiment [9] can be described thus: Quantitative High-Throughput drug screen in 47 multiple myeloma cell lines against the NCATS MIPE library collection: Karpas620_DSMZ cell viability assay (AID 1918959). Also: nearly all actives have a fitted effect of over 30% in size. Summed up:
(§2)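 Viability readout: CellTiter-Glo luminescence following 5 min room-temperature incubation with reagent. Prior exposure: 48 h, 37C, humidified 5% CO2, 500 cells per well.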

Experiment [10] is described as follows: Quantitative High-Throughput drug screen in 47 multiple myeloma cell lines against the NCATS MIPE library collection: Karpas417_ECACC cell viability assay (AID 1918961). Also: potency is read from the fitted curve at half-maximal effect. As to conditions: Karpas417 myeloma viability, CellTiter-Glo ATP luminescence, 48 h; viability (% of DMSO): at 45.8 µM (top of the series). In outline: (§3)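 Approved and investigational drugs from MIPE 4.0 were added by pin tool to 500 cells per well. After 48 hours at 37C, ATP-based CellTiter-Glo luminescence indicated remaining viability.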
(In general: Cellular ATP, detected with luciferase, serves as a proxy for viable cell number.)

Experiment [11] can be described thus: Quantitative High-Throughput drug screen in 47 multiple myeloma cell lines against the NCATS MIPE library collection: KHM11_PLB cell viability assay (AID 1918962). Also: nearly all actives have a fitted effect of over 35% in size. Also: potency is read from the fitted curve at half-maximal effect. In outline:
as §2

The nature of experiment [12]: Quantitative High-Throughput drug screen in 47 multiple myeloma cell lines against the NCATS MIPE library collection: JIM3_ECACC cell viability assay (AID 1918963; also: nearly all actives have a fitted effect of over 35% in size; also: potency is read from the fitted curve at half-maximal effect). Summed up:
as §2

Experiment [13] is described as follows: Quantitative High-Throughput drug screen in 47 multiple myeloma cell lines against the NCATS MIPE library collection: INA6_PLB cell viability assay (AID 1918965; also: potency is read from the fitted curve at half-maximal effect; nearly all actives have a fitted effect of over 55% in size). In outline: as §3
The nature of experiment [14]: Quantitative High-Throughput drug screen in 47 multiple myeloma cell lines against the NCATS MIPE library collection: H1112_PLB cell viability assay (AID 1918967; also: nearly all actives have a fitted effect of over 30% in size; also: potency is read from the fitted curve at half-maximal effect). In outline: as §1
Experiment [15] in a line: Quantitative High-Throughput drug screen in 47 multiple myeloma cell lines against the NCATS MIPE library collection: FR4_PLB cell viability assay (AID 1918924; also: nearly all actives have a fitted effect of over 35% in size; also: potency is read from the fitted curve at half-maximal effect). Summed up:
as §2

Experiment [16] in a line: Quantitative High-Throughput drug screen in 47 multiple myeloma cell lines against the NCATS MIPE library collection: ARP1_JJKsccF8 cell viability assay (AID 1918928; also: nearly all actives have a fitted effect of over 40% in size; also: potency is read from the fitted curve at half-maximal effect). Summed up:
(§4)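 Myeloma cells at 500 per well in 1536-well format treated with MIPE 4.0 library by pin transfer for 48 h at 37C, 5% CO2. Viability from ATP luminescence (CellTiter-Glo), normalized to DMSO (100%) and media-only (0%) wells.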

A short description of experiment [17]: Quantitative High-Throughput drug screen in 47 multiple myeloma cell lines against the NCATS MIPE library collection: JJN3_DSMZ cell viability assay (AID 1918966; also: nearly all actives have a fitted effect of over 50% in size; also: potency is read from the fitted curve at half-maximal effect). Summed up:
as §1

A short description of experiment [18]: Quantitative High-Throughput drug screen in 47 multiple myeloma cell lines against the NCATS MIPE library collection: KMM1_JCRB cell viability assay (AID 1918960). Also: nearly all actives have a fitted effect of over 30% in size. Also: potency is read from the fitted curve at half-maximal effect. Summed up: as §4
A short description of experiment [19]: Quantitative High-Throughput drug screen in 47 multiple myeloma cell lines against the NCATS MIPE library collection: ARD_JJKsccE7 cell viability assay (AID 1918929). In outline: as §1
Experiment [20] is described as follows: Quantitative High-Throughput drug screen in 47 multiple myeloma cell lines against the NCATS MIPE library collection: JIM1_ECACC cell viability assay (AID 1918964; also: potency is read from the fitted curve at half-maximal effect). Summed up: as §1

Phospholipid hydroperoxide glutathione peroxidase GPX4 (Homo sapiens), sequence (P36969 whole entry, looked up): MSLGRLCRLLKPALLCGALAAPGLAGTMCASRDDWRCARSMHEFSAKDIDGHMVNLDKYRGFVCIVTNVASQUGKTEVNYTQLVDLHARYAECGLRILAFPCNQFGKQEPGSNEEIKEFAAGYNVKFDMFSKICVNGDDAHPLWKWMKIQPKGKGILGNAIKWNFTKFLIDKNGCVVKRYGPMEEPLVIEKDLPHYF

Take `COc1ccc(-c2cc3nccn3c(Nc3ncccc3C(N)=O)n2)cc1OC`: the Potency result in experiment [1], in experiment [2], in [3], in [4] and in [9] was “inactive” in each case. In experiment [5], the call was inactive. Further, the Potency is 0.833 µM (active) in experiment [6]; 4.69 µM (active) in [7]; 0.469 µM (active) in [8]; 0.166 µM (active) in experiment [10]; 0.833 µM (active) in experiment [11]; 1.05 µM (active) in [12]. Moreover, the Potency was 0.187 µM (active) in experiment [13] and 5.9 µM (active) in [14].

Take `Cc1cnc(CNC(=O)c2c(=O)c3ccc(N4CCCN(C)CC4)nc3n3c2sc2ccccc23)cn1`: the values for the activity change, negative = inhibition in experiment [1] and in [2] were -0.552% [at 9.73 µM] and 3.83% [at 11.6 µM], respectively. The activity change, negative = thiol reactive in experiment [3] is 18.4% [at 11.5 µM]. Besides, the activity, negative = inhibition in experiment [4] is 4.41% [at 11.6 µM]. Moreover, the redox activity (% of DA3003) in [5] is -5.5% [at 11.5 µM]. The Potency is 12.9 µM (active) in experiment [15], 0.457 µM (active) in experiment [6], 0.512 µM (active) in [8] and 9.11 µM (active) in experiment [16]. Also, the Potency result in experiment [9] and in experiment [11] was “inactive” throughout.

Consider `CCn1c(-c2nonc2N)nc2cncc(CNC3CCNCC3)c21`, for which the Potency entry in experiment [1], in [2], in [3], in experiment [4], in experiment [15] and in [7] was “inactive” each time. Besides, the molecule was called inactive in experiment [5]. For the same molecule, the Potency in experiment [11] was 2.64 µM (active); in experiment [12] it was 2.96 µM (active); in experiment [13], 5.9 µM (active); in experiment [17] it was 5.26 µM (active); in experiment [14], 5.26 µM (active).

`CN(C)CCCNC(=O)c1ccc(-c2cc(O)c3ncccc3c2)cc1`: the Potency result in [1], in experiment [2] and in [4] was “inactive” throughout. Moreover, the Potency is 20.9 µM (active) in experiment [15]; 20.9 µM (active) in experiment [18]; 23.5 µM (active) in experiment [12]; 20.9 µM (active) in [13]; 20.9 µM (active) in experiment [17].

On to `COC(=O)[C@H](c1ccccc1Cl)N1CCc2sccc2C1`, for which the Potency result in experiment [1], in experiment [15], in [6], in experiment [16] and in experiment [12] was “inactive” throughout. The Potency in [8] was 26.4 µM (active); in experiment [17], 20.9 µM (active).

`COc1cc(F)c(C(C)C)cc1-c1ccc(C(F)(F)F)cc1CN1C(=O)O[C@H](c2cc(C(F)(F)F)cc(C(F)(F)F)c2)[C@@H]1C`: the Potency entry in experiment [1], in experiment [15], in experiment [6], in experiment [7], in [8] and in experiment [19] was “inactive” each time. The Potency result in experiment [9], in experiment [18], in experiment [12], in [20] and in experiment [14] was “inactive” in each case.

`C[C@@H]1CCO[C@H]2Cn3cc(C(=O)NCc4ccc(F)cc4F)c(=O)c(O)c3C(=O)N12`: the Potency entry in experiment [1], in [2], in experiment [4], in [18] and in experiment [14] was “inactive” throughout. Further, the result in experiment [5] was inactive. The Potency in experiment [15] was 37.2 µM (active); in experiment [20] it was 23.5 µM (active); in experiment [13] it was 20.9 µM (active).

Consider `Cc1cn([C@@H]2C[C@@H](O)[C@H](CO)O2)c(=O)[nH]c1=O`, for which the Potency entry in experiment [1], in experiment [15], in [6], in experiment [7], in [8] and in experiment [19] was “inactive” each time. Also, the Potency result in experiment [9], in experiment [18], in [11], in experiment [20], in [17] and in [14] was “inactive” throughout.

On to `CN1CCc2c(n(Cc3ccc(C(=O)NO)cc3)c3ccccc23)C1`, for which the Potency entry in [1], in [2] and in [4] was “inactive” throughout. In experiment [5], the molecule was classed as inactive. The Potency in [15] was 16.6 µM (active); in [6] it was 20.9 µM (active); in experiment [16], 18.7 µM (active); in experiment [13], 4.69 µM (active); in experiment [17] it was 16.6 µM (active).
